# Test results from PubChem BioAssay (NCI).
# This is part of a sample that, as a whole, favours compounds with a hit. Of some 83,000 tested, about 20% had one in any assay.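 How to read the values: 0–100, growth inhibition (40 = 60% inhibited); 0, no net growth; -100 to 0, cell death (-40 = 40% of starting cells died; -100 = all dead).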 Unmarked numbers belong to inactive results. Calls of active or inactive are those of the source. The calls were made as follows: active = growth percent below 10; inactive = the rest.
# Columns and labels:
# Assay in all cases: NCI-60 one-dose screen, 48 h (100 = growth as untreated, 0 = no growth, -100 = all killed)
# Settings in all cases: 10 µM unless noted
# HCT-15 colon = system: HCT-15 colon
# HT29 colon = system: HT29 colon
# SNB-75 CNS = system: SNB-75 CNS
# SNB-19 CNS = system: SNB-19 CNS
# U251 CNS = system: U251 CNS
# PC-3 prostate = system: PC-3 prostate
# SK-MEL-5 melanoma = system: SK-MEL-5 melanoma
# UACC-62 melanoma = system: UACC-62 melanoma
# LOX IMVI melanoma = system: LOX IMVI melanoma
# SK-MEL-28 melanoma = system: SK-MEL-28 melanoma
# EKVX NSCLC = system: EKVX NSCLC
# SN12C renal = system: SN12C renal
# UO-31 renal = system: UO-31 renal
# TK-10 renal = system: TK-10 renal
# ACHN renal = system: ACHN renal
# CAKI-1 renal = system: CAKI-1 renal
# A498 renal = system: A498 renal
# CCRF-CEM leukemia = system: CCRF-CEM leukemia
# MOLT-4 leukemia = system: MOLT-4 leukemia
Structure (SMILES),growth (HCT-15 colon),growth (HT29 colon),growth (SNB-75 CNS),growth (SNB-19 CNS),growth (U251 CNS),growth (PC-3 prostate),growth (SK-MEL-5 melanoma),growth (UACC-62 melanoma),growth (LOX IMVI melanoma),growth (SK-MEL-28 melanoma),growth (EKVX NSCLC),growth (SN12C renal),growth (UO-31 renal),growth (TK-10 renal),growth (ACHN renal),growth (CAKI-1 renal),growth (A498 renal),growth (CCRF-CEM leukemia),growth (MOLT-4 leukemia)
FC(F)c1nc2ccccc2n1-c1nc(N2CCOCC2)nc(N2CCOCC2)n1,9.28% (active),2.81% (active),-48% (active),10.5%,4.05% (active),7.59% (active),-41.8% (active),-50% (active),-17.9% (active),-31% (active),2.75% (active),8.54% (active),-26.2% (active),-27.9% (active),-8.61% (active),-11% (active),-82.4% (active),8.99% (active),1.48% (active)
COc1ccc(Nc2ncccc2NC(=O)c2cn(Cc3cccc(Oc4ccccc4)c3)nn2)cc1,78.3%,101%,83.8%,95.3%,89.8%,69.8%,76.2%,67%,86.6%,102%,86.6%,92.3%,63.7%,99.6%,99.5%,87.3%,81.5%,91.4%,65.3%
COc1cc2ncnc(Oc3cccc(NC(=O)Nc4cc(C(C)(C)C(F)(F)F)on4)c3)c2cc1OC,22.4%,6.54% (active),38.1%,74.9%,50.8%,35.1%,0.0888% (active),-10.5% (active),0.911% (active),-3.09% (active),26.1%,21.1%,-0.0562% (active),-7.18% (active),3.9% (active),8.99% (active),-24.9% (active),39.7%,13.3%
CO[C@H]1C[C@@H]2CC[C@@H](C)[C@@](O)(O2)C(=O)C(=O)N2CCCC[C@H]2C(=O)O[C@H]([C@H](C)C[C@@H]2CC[C@@H](OC(=O)C(C)(CO)CO)[C@H](OC)C2)CC(=O)[C@H](C)/C=C(\C)[C@@H](O)[C@@H](OC)C(=O)[C@H](C)C[C@H](C)\C=C/C=C/C=C/1C,27.3%,4.55% (active),-0.0597% (active),30.6%,19.4%,18.1%,12.9%,31.5%,22.5%,34.2%,36.8%,34.8%,15.3%,26.1%,32.6%,30.9%,8.36% (active),16.2%,0.877% (active)
O=C1NC(=O)/C(=C/c2ccc3nccc(-c4ccncc4)c3c2)S1,-19.5% (active),-51.4% (active),-45.9% (active),-26.6% (active),-74.6% (active),-24.5% (active),-94.7% (active),-74.2% (active),-40.8% (active),-32.6% (active),-16.9% (active),-5.67% (active),-37.7% (active),-68.8% (active),-21.2% (active),-40.2% (active),-77.1% (active),0.0384% (active),-8.29% (active)
COc1ccc(Cc2cc(-c3ccccc3C)n[nH]c2=O)cc1,107%,98.1%,72.7%,87.1%,100%,81.7%,99.2%,94.8%,109%,106%,108%,92.3%,76.8%,116%,104%,109%,87.2%,-41.2% (active),96.9%
C=CC(=O)Nc1cc2c(Nc3ccc(F)c(Cl)c3)ncnc2cc1C#CC(C)(C)N1CCN(C)CC1,-78% (active),-70.4% (active),-99.8% (active),-98.9% (active),-94.8% (active),-87.4% (active),-98.4% (active),-94.6% (active),-91.4% (active),-96.9% (active),-93% (active),-87.7% (active),-99.8% (active),-97.5% (active),-100% (active),-99.8% (active),-96.3% (active),-11.5% (active),-23.1% (active)
Brc1ccc([I+]c2ccc(Br)cc2)cc1,49.3%,5.37% (active),-82.2% (active),-92.4% (active),-85% (active),24.7%,-82.9% (active),27%,20.4%,-14.6% (active),19.3%,-26.9% (active),51.2%,-18% (active),39%,51.2%,71.6%,20.3%,19.9%
Cc1cccc(Cl)c1NC(=O)c1cnc(Nc2cc(N3CCOCC3)cc(S(C)(=O)=O)c2)s1,43.3%,-68% (active),-50.1% (active),40.5%,50%,44.3%,57.9%,41.3%,-58.4% (active),52.6%,27.7%,28.6%,2.76% (active),-64.6% (active),-2.99% (active),-27.7% (active),-13.6% (active),72.7%,24.8%
Cc1nc2ccc(-n3ncc(C(=O)c4cc5ccccc5[nH]4)c3N)cc2[nH]1,30.9%,23.1%,39.9%,48.2%,24.4%,41.1%,32.8%,43.5%,14.8%,69.7%,63.9%,61.2%,48.9%,71.3%,49.8%,62.2%,8.03% (active),43.8%,25.1%
CN1CCN(c2nc(C3=C(c4c[nH]c5ccccc45)C(=O)NC3=O)c3ccccc3n2)CC1,85.3%,11.6%,79.4%,87.5%,69.4%,108%,45.6%,6.81% (active),80.4%,3.91% (active),82.6%,92.3%,64%,47.3%,70.2%,54.9%,75.1%,100%,74.7%
C=CC(=O)Nc1cc2c(Nc3ccc(F)c(Cl)c3)ncnc2cc1OCCCN1CCOCC1,-32% (active),-74.9% (active),-15.9% (active),17.4%,21.2%,17.5%,48.7%,-49.7% (active),-87% (active),-19% (active),15.8%,0.752% (active),-12.8% (active),-6.01% (active),2.82% (active),-5.99% (active),-29.3% (active),4.44% (active),-6.89% (active)
CO[C@H]1C[C@@H]2CC[C@@H](C)[C@@](O)(O2)C(=O)C(=O)N2CCCC[C@H]2C(=O)O[C@H]([C@H](C)C[C@@H]2CC[C@@H](OCCO)[C@H](OC)C2)CC(=O)[C@H](C)/C=C(\C)[C@@H](O)[C@H](OC)C(=O)[C@H](C)C[C@H](C)\C=C/C=C/C=C/1C,53.9%,44.1%,20.8%,49.5%,42.7%,44.3%,63.5%,40.8%,40.3%,44%,54.9%,54.3%,16.6%,63.8%,48.6%,47.6%,25.8%,35%,33.3%
CC/C(=C(\c1ccc(OCCN2CCCCCCC2)cc1)c1ccc(OC(=O)C2CCCCC2)cc1)c1ccc(Cl)cc1,94.3%,86.9%,99.7%,110%,98.9%,91.4%,102%,108%,102%,96.3%,105%,93.6%,73.8%,110%,97.2%,93.8%,63.7%,88.9%,88.9%
